Measurements as given in PubChem BioAssay (EPA / NIEHS).
Results filed as inconclusive are left out. The source made the active and inactive calls. The calls were made as follows: active = hit-call score of the fitted dose curve at least 0.9, where 1 is the maximum; inconclusive = response in the unintended direction; inactive = score below 0.9.

System: not listed separately
Assay: IUF_NPC1_cytotoxicity_72hr: Cytotoxicity Assessment at 72 hours in the Leibniz Research Institute for Environmental Medicine (IUF) Neural Progenitor Cell Proliferation Assay (NPC1) (AID 2284332);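 also: rising LDH signal means more cytotoxicity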
Method in brief: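 Readout is fluorescence from LDH-dependent resazurin conversion, sampled from culture medium after compound contact lasting 72 h. Each well holds one 0.25-0.35 mm human progenitor sphere kept at 37C, 5% CO2 with EGF and FGF.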

SMILES | outcome
CN(C)CCOC(C)(c1ccccc1)c1ccccn1 (configuration not stated) | inactive
COCCc1ccc(OCC(O)CNC(C)C)cc1 (configuration not stated) | inactive
Oc1c(Cl)cc(Cl)c(Cl)c1Cc1c(O)c(Cl)cc(Cl)c1Cl | inactive
COCCOCCOCCO | inactive

System: not listed separately
Assay: CCTE_Mundy_HCI_iCellGluta_NOG_NeuronCount: CCTE's Neurite Outgrowth Assay in iCellGluta cells for Neuron Count, Mundy Lab (AID 2284340);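 also: cells fixed about 48 h after compound addition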
Method in brief: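 Neuron count read by automated high-content imaging of Hoechst 33342 and betaIII-tubulin/Alexa Fluor-488 labelling in human iPSC glutamatergic neurons. Activity fitted relative to DMSO.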

SMILES | outcome
CN(C)CCOC(C)(c1ccccc1)c1ccccn1 (configuration not stated) | inactive
COCCc1ccc(OCC(O)CNC(C)C)cc1 (configuration not stated) | inactive
COCCOCCOCCO | inactive

System: not listed separately
Assay: CCTE_Mundy_HCI_iCellGluta_NOG_NeuriteCount: CCTE's Neurite Outgrowth Assay in iCellGluta cells for Neurite Count, Mundy Lab (AID 2284342);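 also: chemical exposure about 48 hours starting 2 hours after plating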

SMILES | outcome
CN(C)CCOC(C)(c1ccccc1)c1ccccn1 (configuration not stated) | inactive
COCCc1ccc(OCC(O)CNC(C)C)cc1 (configuration not stated) | inactive
COCCOCCOCCO | inactive

System: SERPINA7 (gene 6906)
Assay: CCTE_GLTED_hTBG: CCTE's human Thyroxine-binding Globulin (TBG) Inhibition Assay, Great Lakes Toxicology and Ecology Division (GLTED) Lab (AID 2284343);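 also: active chemicals lower fluorescence versus DMSO baseline by displacing probe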
Method in brief: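 Steps: combine TBG with chemical; incubate 2 hours so that disruptors release ANSA; record fluorescence (380 ex, 475 em). Loss of signal was fitted against DMSO controls.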

SMILES | outcome | AC50
C=C[Si]1(C)O[Si](C)(C=C)O[Si](C)(C=C)O[Si](C)(C=C)O1 (configuration not stated) | inactive | 
Clc1ccc(C(c2ccccc2Cl)C(Cl)Cl)cc1 (configuration not stated) |  | 1.79 µM (active)
BrCc1cccc(Oc2ccccc2)c1 |  | 23.3 µM (active)
O=C(CC(=O)c1ccccc1)c1ccccc1 |  | 8.66 µM (active)
COc1ccc(N=Nc2cc(C)c(N=Nc3ccc(S(=O)(=O)O)cc3)cc2OC)cc1 |  | 35.5 µM (active)
OCc1cccc(Oc2ccccc2)c1 |  | 27.4 µM (active)
O=C(c1ccccc1)C(O)c1ccccc1 (configuration not stated) |  | 15.9 µM (active)
O=CCc1ccccc1 |  | 14.2 µM (active)
CC(C)CCCCCCCCCCCCCCC(=O)O |  | 5.3 µM (active)
Cc1ccc(S(=O)(=O)Oc2ccc(N=Nc3ccc(-c4ccc(N=Nc5c(O)ccc6cc(S(=O)(=O)O)cc(S(=O)(=O)O)c56)c(C)c4)cc3C)cc2)cc1 |  | 3.93 µM (active)
O=[N+]([O-])c1ccc(O)cc1C(F)(F)F |  | 28.2 µM (active)
CCCCCCC(CO)CCCC (configuration not stated) |  | 24.2 µM (active)
